Assay results as given in PubChem BioAssay.
The source made the active and inactive calls. Unless noted, the rule behind the calls is not given here.

Assays:
[1] = resazurin metabolic signal in HepG2 cells – cell-based, resazurin fluorescence, 24 h, PK04 Diversity Set, profiling panel (AID 1172); conditions: HepG2 viability, higher = more signal
[2] = budding yeast growth changes without added modifier – OD600, strain BY4716, 24 h, basal condition, primary screen (AID 1173); conditions: S. cerevisiae BY4716 growth, OD600, 24 h; higher = more signal, called active from +8 up or from −8 down
[3] = viability profiling in MM1S myeloma cells – cell-based, resazurin fluorescence, basal, 24 h, PK04 Diversity Set, profiling panel (AID 1174); conditions: higher = more signal, called active from +8 up or from −8 down;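 note: MM1S multiple myeloma cell line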
[4] = target: Dihydroorotate dehydrogenase (quinone), mitochondrial (Plasmodium falciparum (isolate 3D7)) (UniProt Q08210); assay: inhibition of P. falciparum DHODH – biochemical, C-terminal His tag, absorbance 600 nm, primary screen (AID 1175); conditions: PfDHODH enzyme, DCIP absorbance 600 nm; higher = more signal, called active from +8 up or from −8 down;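 note: recombinant parasite enzyme with a five histidine tag at its C terminus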
Sequence of Dihydroorotate dehydrogenase (quinone), mitochondrial (Plasmodium falciparum (isolate 3D7)) (Q08210 whole entry, looked up): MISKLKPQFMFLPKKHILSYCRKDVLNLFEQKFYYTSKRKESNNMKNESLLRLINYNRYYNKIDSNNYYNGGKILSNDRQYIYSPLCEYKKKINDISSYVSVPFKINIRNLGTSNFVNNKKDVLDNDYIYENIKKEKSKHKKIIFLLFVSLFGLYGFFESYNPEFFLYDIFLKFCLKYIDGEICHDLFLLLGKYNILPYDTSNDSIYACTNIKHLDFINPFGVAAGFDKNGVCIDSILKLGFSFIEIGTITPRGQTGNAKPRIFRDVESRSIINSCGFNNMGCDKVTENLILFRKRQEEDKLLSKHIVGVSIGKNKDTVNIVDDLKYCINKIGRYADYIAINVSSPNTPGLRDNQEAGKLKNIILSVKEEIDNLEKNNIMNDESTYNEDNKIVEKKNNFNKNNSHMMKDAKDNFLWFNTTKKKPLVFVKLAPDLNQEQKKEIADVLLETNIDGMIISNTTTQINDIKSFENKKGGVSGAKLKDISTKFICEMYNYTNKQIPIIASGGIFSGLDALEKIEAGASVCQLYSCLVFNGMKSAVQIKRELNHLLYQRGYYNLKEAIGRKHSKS

[5] = inhibition of PAO1 biofilm formation – strain PAO1, LB-PBS medium, absorbance 600 nm, primary screen (AID 1176); conditions: P. aeruginosa PAO1 growth/biofilm, A600, 12 h; higher = more signal
[6] = growth modulation of vineyard yeast isolate – strain RM11-1a, OD600, basal, 24 h, primary screen (AID 1177);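 note: cultures grown under basal conditions with no added stressor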; conditions: S. cerevisiae RM11-1a growth, OD600, 24 h; higher = more signal, called active from +8 up or from −8 down
[7] = growth of efflux-deficient E. coli DRC39 – strain DRC39, OD650, 24 h, E. coli filamentation inducers, primary screen (AID 1178);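 note: growth measured as culture turbidity by optical density at 650 nm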; conditions: E. coli DRC39 acrAB, higher = more signal, called active from +8 up or from −8 down
[8] = growth of efflux-deficient E. coli DRC39 – strain DRC39, OD650, 48 h, E. coli filamentation inducers, primary screen (AID 1179);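 note: screen aims at cell division blockers that make cells filament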; conditions: E. coli DRC39 delta-acrAB growth, higher = more signal, called active from +8 up or from −8 down
[9] = viability profiling in RPMI8226 myeloma cells – cell-based, resazurin fluorescence, basal, 24 h, PK04 Diversity Set, profiling panel (AID 1180); conditions: higher = more signal;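 note: RPMI8826 multiple myeloma cell line at 5000 cells per well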
[10] = target: E3 ubiquitin-protein ligase XIAP (Homo sapiens) (UniProt P98170); assay: small molecules binding XIAP protein – biophysical, small-molecule microarray, fluorescence 635 nm, primary screen (AID 1181); conditions: higher = more signal;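 note: score merges 667 nm emission and signal to noise over triplicate slides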
Sequence of E3 ubiquitin-protein ligase XIAP (Homo sapiens) (P98170 whole entry, looked up, the tested form may be a part): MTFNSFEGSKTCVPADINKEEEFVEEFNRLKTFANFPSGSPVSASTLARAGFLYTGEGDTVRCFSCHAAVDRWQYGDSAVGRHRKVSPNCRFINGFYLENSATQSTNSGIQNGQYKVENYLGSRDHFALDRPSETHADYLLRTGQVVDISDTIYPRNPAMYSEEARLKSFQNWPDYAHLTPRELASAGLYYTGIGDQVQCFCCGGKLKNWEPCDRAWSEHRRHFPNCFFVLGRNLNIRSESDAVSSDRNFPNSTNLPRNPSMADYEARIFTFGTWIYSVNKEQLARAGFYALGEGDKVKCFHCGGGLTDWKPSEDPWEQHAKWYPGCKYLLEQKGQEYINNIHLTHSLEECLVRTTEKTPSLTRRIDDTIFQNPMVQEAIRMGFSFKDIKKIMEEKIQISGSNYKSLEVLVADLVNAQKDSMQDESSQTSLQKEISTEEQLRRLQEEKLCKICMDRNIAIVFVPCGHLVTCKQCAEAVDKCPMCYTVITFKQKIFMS

[11] = tested on: XIP peptide (Xip251-270) binding; assay: XIP fragment 251-270 binding compounds – biochemical, small-molecule microarray, fluorescence 635/667 nm, 0.1 µg/mL protein, primary screen (AID 1182); conditions: fluorescent protein binding, 635 nm, higher = more signal, called active from +8 up or from −8 down
XIP peptide (Xip251-270) = assay: compounds binding XIP fragment 251-270 – biochemical, small-molecule microarray, fluorescence 635/667 nm, 0.5 µg/mL protein, primary screen (AID 1183); conditions: fluorescence 635 nm, higher = more signal
[12] = blood-stage malaria parasite viability loss – strain 3D7, DAPI fluorescence, 100 nL, primary screen (AID 1184);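 note: parasites grown inside human red blood cells in medium with human serum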; conditions: P. falciparum 3D7 growth, 3 d, higher = more signal
[13] = target: Homeobox protein Hox-A13 (Mus musculus) (UniProt Q62424); assay: disruptors of Hoxa13 oligonucleotide interaction – biochemical, fluorescence polarization, labeled oligonucleotide, primary screen (AID 1185); conditions: Hoxa13:DNA binding, 15 min, higher = more signal, called active from +8 up or from −8 down
Sequence of Homeobox protein Hox-A13 (Mus musculus) (Q62424 whole entry, looked up): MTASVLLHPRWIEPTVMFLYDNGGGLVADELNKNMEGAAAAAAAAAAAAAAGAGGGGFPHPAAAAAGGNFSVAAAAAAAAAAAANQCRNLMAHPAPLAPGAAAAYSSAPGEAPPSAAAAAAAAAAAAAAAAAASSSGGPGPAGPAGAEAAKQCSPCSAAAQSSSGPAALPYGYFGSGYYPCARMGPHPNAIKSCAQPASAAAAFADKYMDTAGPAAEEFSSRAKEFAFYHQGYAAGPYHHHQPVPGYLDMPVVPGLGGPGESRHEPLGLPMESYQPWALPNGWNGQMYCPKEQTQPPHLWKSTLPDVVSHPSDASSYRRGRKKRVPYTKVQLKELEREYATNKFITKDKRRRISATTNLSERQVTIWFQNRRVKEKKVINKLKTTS

[14] = blockers of DNA damage checkpoint Chk1 activation – imaging, HeLa, hydroxyurea, phospho-Chk1 antibody, percent positive cells, primary screen (AID 1186); conditions: hydroxyurea-induced phospho-Chk1 immunofluorescence imaging, higher = more signal
[15] = blockers of DNA damage checkpoint Chk1 activation – imaging, HeLa, hydroxyurea, phospho-Chk1 nuclear intensity, primary screen (AID 1187); conditions: hydroxyurea-induced phospho-Chk1 immunofluorescence imaging, higher = more signal

O=C1c2ccccc2[C@](Cc2ccccc2I)(C(=O)NC2CC2)[C@H](c2ccc(CO)cc2)N1C1CCCCC1
z-score [1]: -0.13
z-score [2]: 0.404 (inactive)
z-score [3]: 0.516 (inactive)
composite z-score [4]: 1.06 (inactive)
z-score [5]: 0.304 (inactive)
z-score [6]: 2.64 (inactive)
z-score [7]: -0.0781 (inactive)
z-score [8]: -0.585 (inactive)
z-score [9]: 0.549
composite z-score [10]: -0.0426
composite z-score [11]: 0.247 (inactive)
composite z-score (XIP peptide (Xip251-270)): 0.743
z-score [12]: -1.77
z-score [13]: -3.63 (inactive)
z-score [14]: -0.199 (inactive)
z-score [15]: -0.0711 (inactive)

[N-]=[N+]=Nc1ccccc1C[C@]1(C(N)=O)N=C(c2ccc(OCCCO)cc2)O[C@H]1c1ccccc1
z-score [1]: 0.329
z-score [2]: -0.936 (inactive)
z-score [3]: -1.02 (inactive)
composite z-score [4]: 0.667 (inactive)
z-score [5]: 1.16 (inactive)
z-score [6]: 1.33 (inactive)
z-score [7]: 0.0314 (inactive)
z-score [8]: -0.665 (inactive)
z-score [9]: -1.03
composite z-score [10]: -0.108
composite z-score [11]: -0.254 (inactive)
composite z-score (XIP peptide (Xip251-270)): 0.537
z-score [12]: -0.98
z-score [13]: -7.09 (inactive)
z-score [14]: 0.0195 (inactive)
z-score [15]: -0.54 (inactive)

CCOC(=O)C[C@H]1[C@H](OC(=O)Cc2ccc3c(c2)OCO3)[C@@H](NC(=O)c2ccc3ccccc3c2)c2cc(OCCCO)ccc2N1C(=O)c1ccccc1
z-score [1]: 0.898
z-score [2]: -0.206 (inactive)
z-score [3]: -1.09 (inactive)
composite z-score [4]: -0.777 (inactive)
z-score [5]: 0.69 (inactive)
z-score [6]: 0.738 (inactive)
z-score [7]: -0.241 (inactive)
z-score [8]: 0.15 (inactive)
z-score [9]: -0.52
composite z-score [10]: -0.0426
composite z-score [11]: 0.0654 (inactive)
composite z-score (XIP peptide (Xip251-270)): 0.263
z-score [12]: 0.168
z-score [13]: -2.57 (inactive)
z-score [14]: -0.251 (inactive)
z-score [15]: -0.629 (inactive)

COC(=O)[C@@]1(Cc2ccc(F)cc2)[C@H]2c3cc(C(=O)N4CCCC4)n(Cc4ccc(C)o4)c3C[C@H]2CN1C(=O)c1ccccc1
z-score [1]: -0.814
z-score [2]: 0.707 (inactive)
z-score [3]: -6.17 (inactive)
composite z-score [4]: -1.04 (inactive)
z-score [5]: -0.595 (inactive)
z-score [6]: 0.544 (inactive)
z-score [7]: -0.201 (inactive)
z-score [8]: 0.548 (inactive)
z-score [9]: -5.35
composite z-score [10]: 0.0623
composite z-score [11]: 0.205 (inactive)
composite z-score (XIP peptide (Xip251-270)): 0.705
z-score [12]: -1.14
z-score [13]: -4.22 (inactive)
z-score [14]: -0.289 (inactive)
z-score [15]: -0.163 (inactive)

CN1C(=O)C2C=CC(C(O)c3ccc(I)cc3)N(N3CCCCC3)C2C1=O (stereo not given)
z-score [1]: -1.17
z-score [2]: -3.86 (inactive)
z-score [3]: -2.13 (inactive)
composite z-score [4]: 0.0552 (inactive)
z-score [5]: 0.338 (inactive)
z-score [6]: -0.0818 (inactive)
z-score [7]: -0.709 (inactive)
z-score [8]: -1.11 (inactive)
z-score [9]: -1.26
composite z-score [10]: 0.33
composite z-score [11]: 0.405 (inactive)
composite z-score (XIP peptide (Xip251-270)): 0.771
z-score [12]: -0.378
z-score [13]: -4.82 (inactive)
z-score [14]: 0.151 (inactive)
z-score [15]: -0.062 (inactive)

CN1C(=O)[C@]2(Cc3ccccc3)N=C(c3ccc(OCCCO)cc3)O[C@@H]2c2ccccc21
z-score [1]: -0.635
z-score [2]: -1.79 (inactive)
z-score [3]: -2.57 (inactive)
composite z-score [4]: 0.539 (inactive)
z-score [5]: 0.814 (inactive)
z-score [6]: 1.13 (inactive)
z-score [7]: 0.757 (inactive)
z-score [8]: 0.0422 (inactive)
z-score [9]: -2.41
composite z-score [10]: 0.0617
composite z-score [11]: 0.97 (inactive)
composite z-score (XIP peptide (Xip251-270)): 0.818
z-score [12]: -2.3
z-score [13]: -4.54 (inactive)
z-score [14]: -0.276 (inactive)
z-score [15]: 0.0593 (inactive)

CCOC1=C2C(CN(S(=O)(=O)c3ccc(C)cc3)C2c2ccc(C)cc2)C2C(=O)N(c3ccccc3)C(=O)C2C1 (stereo not given)
z-score [1]: -0.635
z-score [2]: 0.941 (inactive)
z-score [3]: -0.193 (inactive)
composite z-score [4]: -1.12 (inactive)
z-score [5]: -0.2 (inactive)
z-score [6]: 0.413 (inactive)
z-score [7]: -0.392 (inactive)
z-score [8]: 0.758 (inactive)
z-score [9]: 0.366
composite z-score [10]: -0.0773
composite z-score [11]: -0.0729 (inactive)
composite z-score (XIP peptide (Xip251-270)): 0.457
z-score [12]: 0.694
z-score [13]: -1.82 (inactive)
z-score [14]: 0.218 (inactive)
z-score [15]: 0.402 (inactive)

O=C1O[C@@H](c2ccccc2)[C@@H](c2ccccc2)N2[C@@H](c3ccc(OCCO)cc3)[C@]3(C(=O)Nc4ccccc43)[C@@H](C(=O)NC[C@H](O)c3ccccc3)[C@H]12
z-score [1]: 0.665
z-score [2]: 1.33 (inactive)
z-score [3]: 0.251 (inactive)
composite z-score [4]: -0.854 (inactive)
z-score [5]: 2.44 (inactive)
z-score [6]: 1.84 (inactive)
z-score [7]: 0.0225 (inactive)
z-score [8]: -0.348 (inactive)
z-score [9]: -0.0509
composite z-score [10]: -0.117
composite z-score [11]: 1.29 (inactive)
composite z-score (XIP peptide (Xip251-270)): 0.345
z-score [12]: 0.0884
z-score [13]: -5.41 (inactive)
z-score [14]: 0.167 (inactive)
z-score [15]: 0.696 (inactive)

CC(C)C[C@H]1NC(=O)[C@@]23C(=O)N[C@@H](Cc4ccccc4)C2[C@H](C)[C@@]2(C)O[C@H]2C3/C=C/C/C=C\CNC(=O)[C@H](Cc2ccccc2)NC1=O (stereo not given in full)
z-score [1]: 0.183
z-score [2]: 0.0247 (inactive)
z-score [3]: 0.333 (inactive)
composite z-score [4]: -0.259 (inactive)
z-score [5]: 0.0117 (inactive)
z-score [6]: 1.66 (inactive)
z-score [7]: 0.805 (inactive)
z-score [8]: 0.199 (inactive)
z-score [9]: 0.628
composite z-score [10]: 0.0842
composite z-score [11]: 0.303 (inactive)
composite z-score (XIP peptide (Xip251-270)): 0.725
z-score [12]: -1.45
z-score [13]: -7.51 (inactive)
z-score [14]: -0.0464 (inactive)
z-score [15]: 0.426 (inactive)

CN(C)CCCNC(=O)[C@@]1(c2ccc([N+](=O)[O-])cc2)CC(=O)N(C2CCCCC2)[C@@H]1c1ccc(CO)cc1
z-score [1]: -0.252
z-score [2]: -1.59 (inactive)
z-score [3]: -0.0665 (inactive)
composite z-score [4]: 0.456 (inactive)
z-score [5]: -0.177 (inactive)
z-score [6]: -0.0078 (inactive)
z-score [7]: 0.328 (inactive)
z-score [8]: -0.16 (inactive)
z-score [9]: -0.155
composite z-score [10]: -0.0073
composite z-score [11]: -0.209 (inactive)
composite z-score (XIP peptide (Xip251-270)): -0.0124
z-score [12]: -1.11
z-score [13]: -0.842 (inactive)
z-score [14]: -0.196 (inactive)
z-score [15]: -0.495 (inactive)
